This is an account of results in PubChem BioAssay (Tox21).

Results filed as inconclusive are left out. A number with no mark means an inactive call. Calls follow the shape of the full dose curve.
% is scaled to controls: 0 for no effect and ±100 for the full control effect.

This test can be described thus: p53 small molecule agonists, cell-based qHTS assay with human liver microsomes (AID 1963577).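 Also: p53 response element beta-lactamase reporter cells with liver microsomes plus NADPH.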 The note with it: HCT-116 p53RE-bla with human liver microsomes, ratio, 16 h; series mostly up to 66 µM; activation: at the top concentration. The source says:
National Center for Advancing Translational Sciences [NCATS]
Division of Preclinical Innovation [DPI]
U.S. Environmental Protection Agency [EPA]
National Institutes of Environmental Health Sciences [NIEHS]
National Toxicology Program [NTP]
U.S. Food and Drug Administration [FDA]
p53, a tumor suppressor protein, is activated following cellular insult, including DNA damage and other cellular stresses. The activation of p53 regulates cell fate by inducing DNA repair, cell cycle arrest, apoptosis, or cellular senescence. The activation of p53, therefore, is a good indicator of DNA damage and other cellular stresses. […] The activation of the reporter gene under culture conditions can be detected by fluorescence intensity.
Tox21 Assay Protocol Summary:
The p53RE-bla cells were dispensed at 4,000cells/3ul/well in 1536-well black-clear bottom plates. After the assay plates were incubated at 37 C, 5% CO2 incubator for 5 hours, 23 nL of compounds dissolved in DMSO, positive controls or DMSO only was transferred to the assay plate. Following compound addition, 3 uL of human liver microsomes (XenoTech, Kansas City, KS) at final concentration of 0.5 mg/mL and 1uL of Beta-Nicotinamide adenine dinucleotide 2-phosphate (NADPH) at final concentration of 0.5 mg/mL were transferred to the assay plate. The plates were incubated at 37 C for 16 hours. 1 uL of LiveBLAzer detection mixture was added to each well and the plates were incubated at room temperature in the dark for 2 h.
In general terms: qHTS replaces the single test concentration by a dilution series.
Turning to `C=COCC(C)C`, the “activation” value was -0.757%.
The value for `c1cc2c3c(c1)ccc1cccc(c13)C2` was 9.8%; that for `Nc1cccc(S(=O)(=O)O)c1` was 0.279%; that for `CC(=O)OCC[N+](C)(C)C` was 10.5% [at 30.3 µM].
Take `CN(C)C(=O)Nc1ccc(Oc2ccc(Cl)cc2)cc1`: the “activation” value was -1.95%.
The same measure for `C=Cc1ccccc1C=C`: 20.6% [at 172 µM]; for `OCCSc1ccccc1`: 2.4%.
The value for `C1=C\CC/C=C\CC/1` was 0.279%; that for `CC(C)OC(=O)c1cc2c(OCC(O)CNC(C)(C)C)cccc2[nH]1` (stereo not given) was -6.98% [at 30.3 µM]; that for `O=C1C=CCCC1` was 0.651%.
The same measure for `Cc1ccc(C(=O)Oc2ccc(C(O)CNC(C)(C)C)cc2OC(=O)c2ccc(C)cc2)cc1` (stereo not given): -0.978% [at 30.3 µM].
On to `O=C(/C=C/c1ccc(O)c(O)c1)O[C@@H]1C[C@](O)(C(=O)O)C[C@@H](O)[C@H]1O`, for which the “activation” value is 0.451%.
As for `CCCCCCCCCCCCN1CCOCC1`, the “activation” value is 0.216%.
The value for `CC(=O)O[C@H]1C[C@@H]2CC[C@@H]3[C@H](CC[C@@]4(C)[C@H]3C[C@H]([N+]3(C)CCCCC3)[C@@H]4OC(C)=O)[C@@]2(C)C[C@@H]1N1CCCCC1` was 1.15% [at 30.3 µM].
Take `Oc1cc2ccccc2cc1O`: the “activation” value was -8.88%.
Turning to `SC1CCCCC1`, the “activation” value was -3.77%.
The value for `CCCCCC(=O)OCCc1ccccc1` was 2.1%; that for `CC(C)(O)CCC(C)(C)O` was -1.41%; that for `CC(C)C[C@@H]1[C@H](c2ccccc2)OC(=O)N1CCCN1CCCCCC1` was 1.49% [at 30.3 µM].
Regarding `CCCCCN=C(N)N/N=C/c1c[nH]c2ccc(OC)cc12`, the “activation” value is -0.846% [at 30.3 µM].
As for `CC(C)NCC(O)COc1ccc(COCCOC(C)C)cc1` (stereo not given), the “activation” value is 0.752% [at 30.3 µM].
The value for `CCC(C(=O)OCCN(CC)CC)c1ccccc1` (stereo not given) was 7.66% [at 30.3 µM]; that for `CC(C)(C)N(CCO)CCO` was 0.571%; that for `C/C(=N\O)c1ccc(OCC(=O)N2CCCCC2)cc1` was -5.87% [at 30.3 µM].
The same measure for `CC(=O)Oc1ccc(C(C)=O)cc1`: 0.827%.
The same measure for `CCCCCCCCCCCCCOP(=O)(O)O`: 0.176%; for `CN1C[C@@H]2C[C@H]1CN2c1cc2c(cc1F)c(=O)c(C(=O)O)cn2C1CC1`: 9.29% [at 13.5 µM].
As for `COC(=O)C1=C(C)NC(C)=C(C(=O)OCCN2CCN(C(c3ccccc3)c3ccccc3)CC2)C1c1cccc([N+](=O)[O-])c1` (stereo not given), the “activation” value is 4.1% [at 30.3 µM].
Regarding `CCOC(=O)C1=C(C)NC(C)=C(C(=O)OC)C1c1cccc([N+](=O)[O-])c1` (stereo not given), the “activation” value was -8.85% [at 30.3 µM].
The value for `O=C1CCCCO1` was -1.55%; that for `NCC[C@H](O)C(=O)N[C@@H]1C[C@H](N)[C@@H](O[C@H]2O[C@H](CN)[C@@H](O)[C@H](O)[C@H]2O)[C@H](O)[C@H]1O[C@H]1O[C@H](CO)[C@@H](O)[C@H](N)[C@H]1O` was 0.0378% [at 0.249 µM].
The same measure for `O=NN(CCCl)C(=O)NC1CCCCC1`: 1.21% [at 30.3 µM]; for `CCN(CC)C(=O)/C(C#N)=C/c1cc(O)c(O)c([N+](=O)[O-])c1`: -1.09% [at 30.3 µM]; for `CC(O)COC(C)(C)C` (stereo not given): -0.0266%.
The same measure for `C[C@]12CCC(=O)C=C1CC[C@@H]1[C@@H]2[C@@H](O)C[C@@]2(C)[C@H]1CC[C@]2(O)C(=O)COC(=O)CCC(=O)O`: -7.75% [at 30.3 µM]; for `COc1cccc(-c2ccc(/C=C\CN3CCCCCC3)cc2Cl)c1`: -11.8%.
As to `CCOC(=O)C1=NOC(c2ccccc2)(c2ccccc2)C1`, the “activation” value is -2.24%.
The same measure for `CCN(CC)C(=O)Nc1ccc(OCC(O)CNC(C)(C)C)c(C(C)=O)c1` (stereo not given): -6.6% [at 30.3 µM]; for `CCCN1C[C@H](CSC)C[C@@H]2c3cccc4[nH]cc(c34)C[C@H]21`: -4.09% [at 30.3 µM]; for `CC(=O)CC(=O)Nc1ccc(C)cc1C`: -3.49%.
